Bioassay records from PubChem BioAssay.
The list is not random: actives were taken first. Their share in the collection is about 7.4%.
NPC1 prom act: NPC1 promoter activation. Huh7 NPC1 promoter luciferase reporter, 24 h. Potency, µM (top dose mostly 9.22 µM), for the others: at the highest dose activation, usual class: activators. 320,000 tested, 2.4% active; note: % of control where 0% means no effect; nearly all actives have a fitted effect of over 60% in size
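Luminescence from an NPC1 promoter-driven luciferase reporter in stably transfected Huh7 cells was measured after 24 h compound treatment at 37 °C, followed by 10 min ambient incubation with luciferase detection reagent.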
SMN2 splice up: SMN2 splice variant enhancement; HEK293 SMN2-luciferase splicing reporter, luminescence, 30-36 h; Potency, µM (doses to about 46.1 µM), without a hit: at the highest dose activity change, positive = activation, actives largely listed as activators; 210,000 tested, 2.8% active; AID 1458; note: % of control where 0% means no effect; nearly all actives have a fitted effect of over 55% in size
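HEK293 cells carry an SMN2 minigene-luciferase reporter in which exon 7 inclusion puts luciferase in frame. Cells were seeded at 2000 cells/well, attached for 10-12 hours, then exposed to compounds for 30-36 hours at 37C before ONE-Glo luminescence.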
ELG1 genotoxic: inducers of genotoxicity in HEK293T ELG1-luciferase cells. HEK293T ELG1-luciferase reporter, luminescence, 16 h. Potency, µM (top dose mostly 46 µM), for inactives: at the highest dose activity change, positive = activation, hits mostly activators. 330,000 tested, 1.3% active; note: % of control where 0% means no effect; nearly all actives have a fitted effect of over 60% in size
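After overnight (16 hr) compound treatment at 37 °C, ELG1-luciferase HEK293T cells were lysed with ONE-Glo; luminescence quantified 30 min later at room temperature.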
FLuc modulator: firefly luciferase modulation, counter-screen for miR-21 project; Potency, µM (top dose mostly 57.5 µM), without a hit: at the highest dose activity change, negative = inhibition, actives largely listed as inhibitors; 360,000 tested, 6.9% active; AID 588342; purified FLuc, Km substrates, luminescence inhibition;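 note: plate controls were vehicle for no effect and reference inhibitor for full effect; nearly all actives have a fitted effect of over 55% in size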
Target sequence (P08659 whole entry, looked up): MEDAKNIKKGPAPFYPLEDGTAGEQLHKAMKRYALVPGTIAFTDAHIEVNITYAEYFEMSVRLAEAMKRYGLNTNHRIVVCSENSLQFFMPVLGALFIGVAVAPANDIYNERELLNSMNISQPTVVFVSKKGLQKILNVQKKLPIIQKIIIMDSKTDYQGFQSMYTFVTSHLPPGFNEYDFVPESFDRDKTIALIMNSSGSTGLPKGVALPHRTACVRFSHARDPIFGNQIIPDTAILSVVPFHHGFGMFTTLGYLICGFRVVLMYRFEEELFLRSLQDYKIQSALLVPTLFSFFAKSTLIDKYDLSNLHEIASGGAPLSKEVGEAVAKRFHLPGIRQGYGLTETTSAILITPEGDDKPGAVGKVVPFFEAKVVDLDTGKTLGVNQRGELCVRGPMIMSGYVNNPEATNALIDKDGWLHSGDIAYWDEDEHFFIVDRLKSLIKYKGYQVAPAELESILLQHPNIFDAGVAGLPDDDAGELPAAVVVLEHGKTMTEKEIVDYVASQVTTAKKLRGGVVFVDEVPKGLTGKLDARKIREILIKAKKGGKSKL
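Purified P. pyralis luciferase, 10 nM final, with Km-level 10 uM D-luciferin and 10 uM ATP in 50 mM Tris acetate pH 7.5, 10 mM Mg acetate, 0.01% Tween-20, 0.05% BSA; 6-point qHTS titration about 60 µM downward; luminescence read.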
Rab9 promoter act: Rab9 promoter activation; 320,000 tested, 2.8% active; Huh7 Rab9 promoter-luciferase reporter, luminescence, 24 h; Potency, µM (series often up to 9.22 µM), for the others: at the highest dose activation, negative = inhibition, usual class: activators; note: % of control where 0% means no effect; nearly all actives have a fitted effect of over 60% in size
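Huh7 cells stably carrying a Rab9 promoter-luciferase reporter, 1500 cells per well in OP-MEM I with 10% FBS, treated with compound 24 hours at 37C. Luciferase activity read by luminescence after 10 minutes with Amplite reagent.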
An asterisk follows results filed as active; ? = inconclusive; / = no result given; [ ] = dose if it differs, or a comment. Calls come from the whole dose curve; as a rule, active = well fitted curve in the direction sought with a large enough effect; inconclusive = small, poorly fitted or top-dose-only effect, or another doubt; inactive = no such curve, though single readings can be large; an effect the other way counts as inactive or inconclusive. Potency is the fitted concentration of half-maximal effect.

SMILES | NPC1 prom act | SMN2 splice up | ELG1 genotoxic | FLuc modulator | Rab9 promoter act
COc1ccc(OC)c(/C=C/C(=O)OCC(=O)Nc2ccc(Cl)c(S(=O)(=O)N(C)C)c2)c1 | -8.7% | 0.0% | -0.5% | ? | -1.9%
COc1cc2c(cc1OC)CN(c1ccc(F)cc1[N+](=O)[O-])CC2 | 22.9% | / | 13.0% | 12µM* | ?
CCn1c(-c2ccc(N)cc2)nc2ccccc21 | 9.5% | 14.2% | ? | ? | 1.9%
O=C(CSc1nc2cc(Cl)ccc2o1)c1cccs1 | 9.0% | 2.6% | ? | 19µM* | 12.4%
COCCc1nc2ccc(C(=O)N3CCCCC3COC)cc2o1 (stereo not drawn) | 0.0% | / | 4.1% | -3.2% | -4.3%
Cc1ccc(C(=O)NCC(=O)Nc2ccc(Cl)cc2)s1 | / | / | 0.9% | / | /
CC(C)=CCC/C(C)=C/CC/C(C)=C/CSCC(=O)O | / | -6.7% | / | / | /
CC1=Nc2ccccc2/C1=C/c1c(N)n2c(S(=O)(=O)CC(C)C)nsc2nc1=O | 2.3% | -19.6% | 1.8% | 16.9µM* | -5.0%
Cc1cccc(-c2noc(CSc3nc(-c4ccc(F)cc4)cc(=O)[nH]3)n2)c1 | / | / | / | -16.7% | /
CCn1cc(C=C2C(=O)c3ccccc3C2=O)c2ccccc21 | 1.3% | 9.7% | ? | 6.01µM* | -2.1%
CN(Cc1nc(-c2cccc(Cl)c2)no1)C1CCOCC1 | ? | / | ? | ? | 2µM*
COc1ccccc1CNC(=O)c1cn(C)c2ccc(S(=O)(=O)N3CCC(C)CC3)cc2c1=O | / | 1.8% | / | 5.4% | /
COc1cc(C=O)c([N+](=O)[O-])cc1OC | / | -13.6% | / | / | /
Cc1ccsc1/C=N/NC(=O)c1nnn(-c2nonc2N)c1CSc1ccccc1 | 1.2% | / | 9.6% | 2.2% | -3.3%
CN(C)c1oc(-c2ccc(OCc3ccccc3)cc2)nc1C#N | 17.3% | ? | 16.4µM* | ? | 5.7%
COc1cccc(NC(=O)N2CCOCC2)c1 | 6.3% | -17.2% | 3.5% | -3.5% | -1.9%
S=C(NCCc1ccccc1)N1CCN(C(=S)NCCc2ccccc2)CC1 | -1.7% | / | -3.6% | -6.0% | -1.0%
Oc1ccccc1N=Nc1nc(-c2ccccc2)c(-c2ccccc2)[nH]1 | -16.7% | -120.2% | -0.1% | ? | -18.0%
O=C(c1cc2ccccc2oc1=O)N1CCOCC1 | ? | / | ? | 12µM* | ?
O=C(N/N=C/c1ccc(-c2ccccc2Cl)o1)c1ccccc1 | 0.3% | ? | 18.0% | 13.5µM* | 16.2%
Cc1ccc(-c2cc(C(=O)N(C)Cc3cnn(C)c3C)c3cc(Br)ccc3n2)cc1 | 1.7% | -19.8% | -11.8% | 10.7µM* | 17.0%
CCOC(=O)c1ccc(NC(=S)N2CCN(CCNC3=CC(=O)CC(C)(C)C3)CC2)cc1 | -9.4% | -25.8% | 0.1% | 5.1% | -6.3%
CC1CCN(C(=O)CSCc2ccc(Cl)cc2)CC1 | ? | ? | 14.6µM* | 19µM* | 3.16µM*
CCC(C(=O)Nc1cc(C(=O)Nc2cc(C)ccn2)ccc1Cl)c1ccccc1 (stereo not drawn) | -1.0% | -65.9% | -1.1% | ? | -6.1%
CCOc1ccc(CC(=O)Nc2cccc(-c3ccc4nnc(C)n4n3)c2)cc1 | -7.0% | 2.7% | ? | -12.8% | 0.2%
SMILES | NPC1 prom act | SMN2 splice up | ELG1 genotoxic | FLuc modulator | Rab9 promoter act
CCCCCc1ccc(-c2ccc(/C=C/C(N)=O)cc2)nc1 | ? | -1.4% | 15.6% | 4.78µM* | ?
COc1cccc(-n2c(SCC(=O)Nc3nnc(C)s3)nc3c([nH]c4ccccc43)c2=O)c1 | / | / | / | -1.9% | /
O=C(c1ccc(-c2nc3ccccc3s2)o1)N1CCN(c2ccccc2O)CC1 | ? | / | -9.1% | 16.9µM* | ?
Cc1nnc(NC(=O)c2ccc(Br)cc2)s1 | ? | ? | ? | 2.69µM* | 3.16µM*
CC(C)(C)c1ccc(C(=O)N/C(N)=N/c2nc3ccccc3o2)cc1 | -3.3% | -53.6% | -6.2% | ? | -13.3%
CCOc1ccc(/C=C2\SC(=S)N(CCC(=O)Nc3ccccc3C(=O)O)C2=O)cc1 | 1.9% | / | 6.2% | 15.1µM* | ?
Cc1ccc(NC(=O)c2ccc3c(c2)CCN3S(C)(=O)=O)cc1C | 2.51µM* | / | 8.9% | 15.1µM* | 3.98µM*
N#Cc1c(-c2ccc(F)cc2)ccnc1N1CCOCC1 | 8.6% | -5.9% | 8.6% | ? | 11.5%
Cc1ccn2c(c1)nc(=S)n2C(=O)c1ccccc1 | 0.398µM* | 0.501µM* | ? | 0.135µM* | 0.251µM*
COc1cccc(CNC(=O)c2ccccc2-c2ccccc2)c1 | -1.7% | / | -6.0% | -12.0% | -1.2%
O=[N+]([O-])c1ccc(C2Oc3ccccc3C3CC(c4ccccc4)=NN32)s1 (stereo not drawn) | -1.6% | 25.1µM* | ? | 9.53µM* | 20.4%
CCONc1ncnc2nonc12 | 1.0% | 2.6% | -3.3% | 0.0% | -4.0%
CCOC(=O)Cc1csc(NC(=O)/C=C/c2ccc(Cl)cc2)n1 | -6.0% | / | -6.9% | 2.39µM* | -7.6%
Cc1csc(NC(=O)CSc2nnc(-c3ccccc3)o2)n1 | 3.16µM* | 11.2µM* | 5.01µM* | -4.4% | 2µM*
COc1ccccc1NC(=O)Nc1nc(CC(=O)Nc2ccc(N(C)C)cc2)cs1 | 0.5% | / | ? | 21.3µM* | -2.0%
CCCC(=O)OC(=O)CCC | / | -0.6% | / | / | /
O=C(OCC(=O)N1CCOCC1)c1ccc(O)cc1 | 1.3% | / | 7.3% | -3.2% | -0.1%
COc1ccc2c(c1)c(/C=N/Nc1ccc(C(=O)O)cc1)c(C)n2C | ? | / | ? | 4.78µM* | 23.0%
COc1ccc(/C=C2\SC(=O)N(CCC(=O)N3CCN(C)CC3)C2=O)cc1 | 24.1% | / | 9.2% | 19µM* | 17.9%
Cc1ccc(SCCN2CCC(C)CCC2=O)cc1 (stereo not drawn) | 3.98µM* | / | ? | 19µM* | ?
CCOC(=O)Cc1cc(=O)n2[nH]c(C)cc2n1 | -1.2% | 30.8% | 3.8% | -0.6% | -3.3%
Cn1c(=O)c2cc3ccccc3nc2n(C)c1=O | -2.0% | / | 0.5% | -0.9% | -11.9%
O=C(Nc1ccc([N+](=O)[O-])cc1)N1CCc2ccccc2C1 | 23.4% | / | ? | ? | ?
Nc1nn2cc(-c3ccc(Br)cc3)nc2c2ccccc12 | 1.78µM* | / | ? | 1.69µM* | 2.24µM*
COc1cc(CCN2C(=O)c3cccc4cccc(c34)C2=O)c(S(=O)(=O)NCCO)cc1OC | 2.7% | / | 0.4% | 13.5µM* | 0.7%
SMILES | NPC1 prom act | SMN2 splice up | ELG1 genotoxic | FLuc modulator | Rab9 promoter act
O=C1C=C(c2ccc3c(c2)OCO3)C[C@@H](c2ccc(Cl)cc2)C1 | 1.6% | / | -0.8% | -0.3% | -6.2%
O=C(CNC(=O)c1ccc(Cl)cc1Cl)OCc1nc2ccccc2s1 | -0.4% | 7.6% | -8.0% | ? | 10.3%
COc1cccc(NC(=O)Nc2cccc(C(=O)O)c2)c1 | ? | / | -10.2% | 0.169µM* | ?
COc1cccc([C@@H]2Oc3ccc(Br)cc3C[C@H]2O)c1 | / | 1.1% | / | / | /
Cc1ccc(-c2noc(CSc3nc(N)cc(N)n3)n2)cc1 | 2.82µM* | ? | 13.4% | 15.1µM* | 2.24µM*
COc1ccccc1CC(=O)Nc1ccc2nc(C)sc2c1 | 17.0% | / | ? | 16.9µM* | 21.0%
COC(=O)c1nc(NC(=O)C(C)(C)C)n[nH]1 | -2.4% | 2.0% | 5.4% | 23.9µM* | -4.4%
COc1ccc(-n2c(=O)c3ccc(C(=O)NCc4ccc(C)cc4)cc3n(Cc3ccc(F)cc3Cl)c2=O)cc1 | / | -4.8% | / | -1.4% | /
